# Among all 16,000 compounds or so, about 4,000 (25%) were called active. Roughly 26% stayed inconclusive and do not appear here. The list is a sample of the results. A number with no mark means an inactive call. Calls come from the whole dose curve; as a rule, active = well fitted curve in the direction sought with a large enough effect; inconclusive = small, poorly fitted or top-dose-only effect, or effect the other way; inactive = no such curve, though single readings can be large or run the other way.
# Target: Cytochrome P450 2C9 (Homo sapiens) (UniProt P11712)
# Sequence (P11712 whole entry, looked up): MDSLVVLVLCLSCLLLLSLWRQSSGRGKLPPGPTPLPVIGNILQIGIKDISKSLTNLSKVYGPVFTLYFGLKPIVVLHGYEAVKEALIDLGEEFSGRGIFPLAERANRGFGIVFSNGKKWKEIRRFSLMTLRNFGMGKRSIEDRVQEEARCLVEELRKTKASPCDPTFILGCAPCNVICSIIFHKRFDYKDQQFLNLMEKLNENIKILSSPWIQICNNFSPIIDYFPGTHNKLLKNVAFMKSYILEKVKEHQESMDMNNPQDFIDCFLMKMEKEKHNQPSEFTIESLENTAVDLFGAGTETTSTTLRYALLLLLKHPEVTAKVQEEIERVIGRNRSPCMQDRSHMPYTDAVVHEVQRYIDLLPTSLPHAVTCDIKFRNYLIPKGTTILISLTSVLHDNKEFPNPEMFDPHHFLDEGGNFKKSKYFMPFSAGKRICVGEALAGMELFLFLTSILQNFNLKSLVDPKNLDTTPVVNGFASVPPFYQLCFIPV
# Assay: Cytochrome panel assay with activity outcomes
# Settings: recombinant CYP, pro-luciferin dealkylation, luminescence, p450-cyp2c9; series mostly up to 57.1 µM
# % is set by controls: 0 for no effect and ±100 for the full control effect.
Compound,AC50,"activity, negative = inhibition"
Clc1ccc2c(NC3CCC(N4CCCCC4)CC3)ccnc2c1 (stereo unspecified),,10.6% [at 11.4 µM]
O=c1c2cnn(-c3ccccc3)c2nnn1/N=C/c1cccnc1,inactive,
CC(CC(=O)O)(CC(=O)O)c1ccccc1,,13.9% [at 11.4 µM]
CC(C)=CCC/C(C)=C/CO/N=C1/C[C@@H](O)[C@@H](O)[C@@H]2[C@H]3C(=O)N(c4ccc(F)cc4F)C(=O)[C@@H]3CC[C@H]12,,18.9% [at 11.4 µM]
COc1ccc(-c2nc3cnc(OC)nc3n(-c3ccc(OC)cc3)c2=O)cc1,inactive,
CCN(CCCc1ccccc1)CCCc1ccccc1,inactive,
Cc1ccc(N=C/C(C(=O)C(F)(F)F)=C(\O)c2cccs2)cc1,3.55 µM (active),
COc1ccc2[nH]cc(CCNc3ncnc4ccc(-c5ccccc5OC)cc34)c2c1,0.251 µM (active),
COc1ccc(-c2nc3cnc(N4CCN(C)CC4)nc3n(C3CC3)c2=O)cc1,inactive,
O=c1oc2ccccc2cc1-c1csc(NN=C2CCCCC2)n1,3.55 µM (active),
Nc1nc(Cl)nc2c1ncn2[C@@H]1O[C@@H](COP(=O)(O)OP(=O)(O)OP(=O)(O)O)[C@@H](O)[C@H]1O,inactive,
O=C(CN1CCCCC1)Nc1cccc([N+](=O)[O-])c1,inactive,
COc1ccc(C2Nc3ccccc3C(=O)N2Cc2ccco2)cc1COc1ccc([N+](=O)[O-])cc1 (stereo unspecified),0.178 µM (active),
Cc1cc(C)c(C#N)c(OCC(=O)c2ccc(Br)cc2)n1,10 µM (active),
C[N+]1(NCC[N@@+]2(C)CCc3ccccc3C2)CCCCC1,,5.5% [at 11.4 µM]
C=C1C(=O)O[C@@H]2[C@@H]1CC/C(C)=C\CC[C@@]1(C)O[C@H]21,inactive,
N[C@H](C(=O)O)[C@@H]1C[C@@H]1C(=O)O,inactive,
O=C(CCCc1ccccn1)c1ccccc1,,-17.1% [at 11.4 µM]
CSc1c(-c2ccccc2)nc2ccccc2c1C(=O)O,inactive,
Cc1cc(C)c(O)c(Cc2cccc(Cc3cc(C)cc(C)c3O)c2O)c1,,11.7% [at 11.4 µM]
C=CCSc1nc2c(sc3nc(C)cc(C)c32)c(=O)[nH]1,7.94 µM (active),
c1cncc(CNc2ncncc2-c2cccnc2)c1,,4.39% [at 2.29 µM]
O=C(O)c1c2c(c(O)c3c1CN(C1CCCCC1)CO3)OCN(C1CCCCC1)C2,,-1.96% [at 11.4 µM]

Compound,AC50,"activity, negative = inhibition"
CC[N+](C)(CC)CCN1C(=O)c2ccccc2S1(=O)=O,,-0.798% [at 11.4 µM]
O=C(O)/C=C\C=C/c1ccc2c(c1)OCO2,,-5.25% [at 11.4 µM]
COCCn1c(=O)cnc2cnc(Nc3ccccc3)nc21,inactive,
CCC(CC)C(=O)Nc1c2c(nn1-c1ccc(OC)cc1)CS(=O)(=O)C2,7.94 µM (active),
CN(C)c1ccc(-c2cncnc2-n2ccnc2)cc1,,15.2% [at 2.29 µM]
O=C(COc1cccc2ccccc12)N1c2ccccc2CCc2ccccc21,2.82 µM (active),
CCCCCCN1C=CC(=C/C=C(\C#N)C(=O)OCC)C=C1,2.24 µM (active),
COc1ccc(COC(=O)N/N=C2/C[C@@H](O)[C@@H](O)[C@@H]3[C@@H]4C(=O)N([C@@H](C)c5ccccc5)C(=O)[C@H]4CC[C@@H]23)cc1,,-19.2% [at 11.4 µM]
CCN(c1ccc(NC(=O)COC(=O)c2ccc3ccccc3n2)cc1)C(C)C,20 µM (active),
S=c1nc[nH]c2c1ncn2Cc1ccco1,,1.4% [at 11.4 µM]
O=S(=O)(Nc1ccc2oc(-c3ccccc3)nc2c1)c1ccccc1,0.794 µM (active),
CCCC(=O)Nc1nc2n(n1)C(c1ccccc1)CC(=O)N2 (stereo unspecified),inactive,
CCNc1ncc2nc(-c3ccc(OC)cc3)c(=O)n(CCOC)c2n1,inactive,
CSc1nc2n(n1)C(c1cc(Br)ccc1F)C(C(=O)N(C)C)=C(C)N2 (stereo unspecified),22.4 µM (active),
O=C(O)c1nn(-c2ccc(Cl)cc2)c2c1C(=O)c1ccccc1C2=O,,-5.15% [at 11.4 µM]
COCCn1c(=O)c(-c2ccccc2)nc2cnc(Nc3cccc(OC)c3)nc21,inactive,
Cc1cnc(CNc2cc(-c3ccoc3)ncn2)cn1,,10.6% [at 2.29 µM]
Cc1ccccc1CN1C2=NCCN2C(=O)C2=C1CCN(Cc1ccccc1)C2,,-1.36% [at 11.4 µM]
COc1ccc(CN[C@H](C)C(=O)O)cc1,,12.3% [at 11.4 µM]
CCOC(=O)N1CCN(S(=O)(=O)Cc2ccccc2)CC1,inactive,
c1csc(CNc2ccnc(-c3ccc4c(c3)OCO4)n2)c1,,-22.4% [at 2.29 µM]
Brc1ccc(-c2nnc(-c3ccccc3)c(N3CCSCC3)n2)cc1,10 µM (active),
COC(=O)[C@@]1(Cc2ccc(F)cc2)[C@H]2c3cc(C(=O)N4CCCC4)n(CCc4c[nH]c5ccc(OC)cc45)c3C[C@H]2CN1C(=O)c1ccccc1,7.94 µM (active),

Compound,AC50,"activity, negative = inhibition"
CC(C)Cn1c(=O)n(C)c(=O)c2[nH]cnc21,inactive,
Cc1ccccc1C(=O)c1cccn1CC(=O)NCc1ccco1,inactive,
CCN(CC)[C@@H](C)CN1c2ccccc2Sc2ccccc21,inactive,
Cc1ccc(SCCNC(=O)c2ccc(C)c(S(=O)(=O)Nc3ccccc3C)c2)cc1,4.47 µM (active),
CCN(C(=O)c1cnc(N2CCN(c3ncccn3)CC2)c2ccccc12)c1cccc(Cl)c1,3.16 µM (active),
CCc1ccc(N(C(=O)c2ccoc2C)C(C(=O)NC2CCCC2)c2ccc(OC)cc2)cc1 (stereo unspecified),28.2 µM (active),
C[C@@H](CN1c2ccccc2Sc2ccccc21)N(C)C,inactive,
Cc1ccc(S(=O)(=O)CC#CCOC(=O)c2ccc([N+](=O)[O-])cc2)cc1,5.62 µM (active),
COC(=O)C/C=C\[C@@H](C)[C@@H](/C=N\OC[C@@H](O)[C@H]1O[C@H]2OC(C)(C)O[C@H]2[C@@H]1O)OC,,8.96% [at 11.4 µM]
CC(=O)OC[C@@H]1O[C@@H](O/N=C2/C[C@@H](O)[C@@H](O)[C@@H]3[C@@H]4C(=O)N(c5cccc(Oc6ccccc6)c5)C(=O)[C@H]4CC[C@H]23)[C@H](OC(C)=O)[C@H](OC(C)=O)[C@@H]1OC(C)=O,,1.66% [at 11.4 µM]
Cc1ccc(NC(=O)CSc2nnc(-c3ccncc3)o2)cc1,3.55 µM (active),
C=CC[C@@H]1C=C[C@@H](O/N=C\c2ccc(C(=O)N3[C@H](c4ccc(C)cc4)[C@@H](C)CC[C@H]3C(=O)OC)cc2)[C@@H](CO)O1,3.98 µM (active),
O=C(Nc1ccc2oc(=O)c(C(=O)O)cc2c1)Oc1ccccc1,,-10.6% [at 11.4 µM]
CN(C)c1ncc2nc(-c3ccccc3)c(=O)n(C)c2n1,10 µM (active),
CC(=O)[C@@H]1[C@@H]2C(=O)N(C3CCCCC3)C(=O)[C@@H]2C2c3ccccc3C=CN21 (stereo partly specified),15.8 µM (active),
COc1cccc(Cn2c(=O)c(-c3cn(C)c4ccccc34)nc3cnc(N4CCNCC4)nc32)c1,20 µM (active),
Cc1ccc(C)c(C(=N)c2ccccc2Cc2ccccc2)c1,,-26.1% [at 11.4 µM]
CC[C@@]1(O)C(=O)COc2c1cc1n(c2=O)Cc2c-1nc1cccc(C(C)C)c1c2[Si](C)(C)C,inactive,
CCCC[S@@](=N)(=O)CC[C@@H](N)C(=O)O,inactive,
C[C@@H](CSC(=N)N)C(N)=O,,-9.17% [at 11.4 µM]
C/C(CCN1CCc2nc(-c3ccccc3)c(-c3ccccc3)cc2C1)=N\O[C@@H](C)CN1CCCCc2nc(C)c(C)cc21,,2.2% [at 11.4 µM]
O=C(c1csnn1)N1CCC2(CCCN(Cc3ccccc3)C2)CC1,inactive,
O=C(c1cc(C(F)(F)F)cc(C(F)(F)F)c1)N1CCC2(CC1)CN(c1ccccn1)C2,inactive,

Compound,AC50,"activity, negative = inhibition"
O=C(OCC(=O)c1cccs1)c1cccc(C(=O)OCC(=O)c2cccs2)n1,8.91 µM (active),
COc1ccc(-n2c(=O)c(-c3cc(F)cc(F)c3)nc3cncnc32)cc1,inactive,
O=C(c1ccncc1)N1CCC2(CCN(Cc3ccccc3)CC2)CC1,inactive,
CCOC(=O)/C(C#N)=C1/SC(CC)C(=O)N1c1ccc(Br)cc1 (stereo unspecified),12.6 µM (active),
Cc1cc(N2CCOCC2)ccc1/C=C1\SC(=O)N(C(C)C)C1=O,31.6 µM (active),
O=C(N/N=C\c1ccc(Sc2ccccn2)o1)c1cccc(Br)c1,2.24 µM (active),
O=C(NCCc1c[nH]c2ccccc12)[C@@H]1C[C@H]1[C@@H](NP(=O)(c1ccccc1)c1ccccc1)c1ccccc1,0.251 µM (active),
CN(C)CCn1c(CO)nc2c1c(=O)n(C)c(=O)n2C,,0.0092% [at 11.4 µM]
O=c1[nH]c2cc(Br)cnc2nc1/C=C(\O)c1ccc(F)cc1,inactive,
Cn1nc(-c2ccc(N3CCOCC3)c(NS(=O)(=O)c3ccc(Cl)cc3)c2)c2ccccc2c1=O,1 µM (active),
Nc1ccc(N=Nc2c(S(=O)(=O)O)cc3ccccc3c2S(=O)(=O)O)cc1,,8.14% [at 11.4 µM]
Cc1ccccc1-c1cc(N(C)C)ncn1,,9.36% [at 2.29 µM]
CCOc1ccc(N(C(C)C(=O)N/N=C(\C)c2cccc(NC(=O)c3ccccc3)c2)S(C)(=O)=O)cc1 (stereo unspecified),3.98 µM (active),
CN(C)[C@H]1C(=O)C(C(=O)NCN2CCCC2)=C(O)[C@]2(O)C(=O)C3=C(O)c4c(O)cccc4[C@](C)(O)[C@H]3C[C@H]12,,-10.5% [at 11.4 µM]
COc1ccc(/C=C2\SC(=O)N(CCNC(=O)C3CC(=O)N(c4ccccc4)C3)C2=O)cc1 (stereo unspecified),7.94 µM (active),
O=c1c(-c2ccc(F)cc2)nc2cnc(N3CCOCC3)nc2n1Cc1cccs1,inactive,
Fc1cc(Br)ccc1NC(=S)NCCc1ccccc1,10 µM (active),
NC(N)=N/N=C(\c1ccc(Cl)cc1)C1CC1,,-1.67% [at 11.4 µM]
CC(=O)Oc1cc(C(F)(F)F)ccc1C(=O)O,inactive,
Cc1ccccc1C(=O)NNC(=O)c1ccoc1C,inactive,
COCCn1c(=O)cnc2cnc(Oc3ccccc3)nc21,inactive,
CC(=O)Nc1ccc(-c2nnc(SCC(=O)c3ccc4c(c3)Cc3ccccc3-4)n2C)cc1,12.6 µM (active),

# Source: PubChem BioAssay AID1851 (National Center for Advancing Translational Sciences (NCATS), 2009)
